Cytotoxicity call data for 70 molecules are collected here from the antibiotic and cytotoxicity screens of Wong et al. (2023).

About 1,500 (3.8%) of roughly 39,000 compounds were called active. This excerpt belongs to a sample that is enriched for actives.

The subject of this assay is HSkMC (human skeletal muscle cells). The assay can be described thus: cytotoxicity call (relative viability < 0.9). The settings on record: 10 µM.
`Cl.N=c1ccn2c(n1)OC1C(O)C(CO)OC12` (stereo not given): the cytotoxicity call is “inactive”.
With `C[C@@H]1CN([C@@H](C)CO)C(=O)c2cc(NC(=O)Cc3cn(C)c4ccccc34)ccc2O[C@@H]1CN(C)S(C)(=O)=O`, the cytotoxicity call was “inactive”.
For `O=C(Nc1ccccc1)Nc1ccccc1`, the cytotoxicity call is “inactive”.
As to `C[C@H](CO)N1C[C@H](C)[C@H](CN(C)Cc2ccc(Oc3ccccc3)cc2)Oc2ccc(NC(=O)Nc3ccc(F)cc3)cc2CC1=O`, the cytotoxicity call was “inactive”.
The result for `CO[C@@H]1CN(C)C(=O)c2cc(NS(C)(=O)=O)ccc2OC[C@@H](C)N(C(=O)C2CCOCC2)C[C@@H]1C` reads “inactive”; that for `C[C@H]1CN([C@@H](C)CO)C(=O)c2cccc(NC(=O)c3ccncc3)c2O[C@H]1CN(C)Cc1ccc(Oc2ccccc2)cc1`, “inactive”.
In the case of `Cc1noc(C)c1S(=O)(=O)N(C)C[C@@H]1OCCCC[C@@H](C)Oc2ccc(NC(=O)Nc3ccccc3)cc2C(=O)N([C@@H](C)CO)C[C@@H]1C`, the cytotoxicity call is “inactive”.
Under `O=C(NCC(F)(F)F)[C@@H]1c2ccccc2C(=O)N(CC23CC4CC(CC(C4)C2)C3)[C@H]1c1ccc(CO)cc1` stands “inactive”; under `C[C@H](CO)N1C[C@H](C)[C@@H](CN(C)Cc2ccccc2)Oc2ccc(NC(=O)Nc3ccc(C(F)(F)F)cc3)cc2C1=O`, “active”.
`C[C@H]1CN([C@@H](C)CO)C(=O)Cc2cc(NC(=O)Nc3cccc4ccccc34)ccc2O[C@@H]1CN(C)Cc1ccc(C(F)(F)F)cc1`: the cytotoxicity call is “inactive”.
Take `C[C@@H]1O[C@@H](O[C@@H]2CC[C@@]3(C)[C@@H](CC[C@]4(C)[C@@H]3CC=C3[C@@H]5CC(C)(C)CC[C@]5(C(=O)O[C@@H]5O[C@H](CO[C@@H]6O[C@H](CO)[C@@H](O)[C@H](O)[C@H]6O)[C@@H](O)[C@H](O)[C@H]5O)CC[C@]34C)[C@]2(C)CO)[C@H](O)[C@H](O[C@@H]2OC[C@@H](O)[C@H](O)[C@H]2O)[C@H]1O`: the cytotoxicity call is “inactive”.
With `CO[C@@H]1CN(C)C(=O)c2ccc(NC(=O)C3CC3)cc2OC[C@H](C)N(C(=O)CN2CCOCC2)C[C@@H]1C`, the cytotoxicity call is “inactive”.
Regarding `C[C@@H]1CCCCO[C@@H](CN(C)C(=O)Cc2ccccc2)[C@@H](C)CN([C@H](C)CO)C(=O)c2cc(NC(=O)Nc3ccc(C(F)(F)F)cc3)ccc2O1`, the cytotoxicity call was “inactive”.
`C=CCNC(=O)[C@H]1[C@@H]2C(=O)O[C@@H](c3ccccc3)[C@@H](c3ccccc3)N2[C@@H](c2ccccc2OCCO)[C@]12C(=O)N(C(=O)OCCOC)c1ccc(C#CC3(O)CCCCCC3)cc12`: the cytotoxicity call is “inactive”.
On to `C[C@@H]1CN([C@@H](C)CO)C(=O)Cc2cc(NS(=O)(=O)c3ccccc3)ccc2O[C@@H]1CN(C)Cc1ccc(Oc2ccccc2)cc1`, for which the cytotoxicity call was “active”.
The result for `Cc1ccc(S(=O)(=O)N(C)C[C@@H]2Oc3c(NC(=O)Nc4ccc(C(F)(F)F)cc4)cccc3C(=O)N([C@H](C)CO)C[C@@H]2C)cc1` reads “inactive”; that for `CCOC(=O)C1=C(C)NC(C)=C(C(=O)OC)C1c1cccc([N+](=O)[O-])c1` (stereo not given), “inactive”; that for `C[C@H](CO)N1C[C@H](C)[C@@H](CN(C)C(=O)Nc2ccccc2)Oc2ccc(NC(=O)Nc3ccc(C(F)(F)F)cc3)cc2CC1=O`, “inactive”.
For the molecule `C[C@@H]1CN([C@H](C)CO)C(=O)Cc2cc(NC(=O)Cc3ccccc3)ccc2O[C@H]1CN(C)Cc1ccc(Cl)c(Cl)c1`, the cytotoxicity call was “inactive”.
Regarding `O=C(CN1CCOCC1)N[C@@H]1CC[C@H](CCn2cc(C3CC3)nn2)O[C@H]1CO`, the cytotoxicity call is “inactive”.
Consider `C[C@@H]1CN([C@@H](C)CO)C(=O)c2cccc(NC(=O)Nc3ccccc3)c2O[C@H]1CN(C)Cc1ccc(C(F)(F)F)cc1`, for which the cytotoxicity call is “inactive”.
The result for `C[C@H](CO)N1C[C@H](C)[C@@H](CN(C)C(=O)C2CCCCC2)Oc2cc(-c3cncnc3)ccc2S1(=O)=O` reads “inactive”; that for `C[C@@H]1CN([C@H](C)CO)C(=O)c2cc(NC(=O)Nc3ccc(C(F)(F)F)cc3)ccc2O[C@@H]1CN(C)C(=O)Nc1ccc(F)cc1`, “active”.
In the case of `C=c1[nH]/c(=C\c2ccc(F)cc2)c(=O)o1`, the cytotoxicity call is “inactive”.
Consider `Cc1noc(C)c1NC(=O)Nc1ccc2c(c1)CC(=O)N([C@H](C)CO)C[C@@H](C)[C@H](CN(C)S(=O)(=O)c1cccs1)O2`, for which the cytotoxicity call is “inactive”.
`C[C@H]1CN([C@@H](C)CO)C(=O)c2cc(C3=CCCCC3)cnc2O[C@H]1CN(C)C(=O)CN1CCOCC1`: the cytotoxicity call was “inactive”.
The result for `C[C@@H]1CN([C@H](C)CO)C(=O)c2cc(NC(=O)Nc3ccc(F)cc3)ccc2O[C@H]1CN(C)C(=O)Nc1ccc(C(F)(F)F)cc1` reads “inactive”.
With `C[C@H]1CN([C@@H](C)CO)C(=O)c2cc(NS(=O)(=O)c3ccccc3)ccc2O[C@@H]1CN(C)Cc1ccc(Oc2ccccc2)cc1`, the cytotoxicity call was “inactive”.
Turning to `Cc1cccc(S(=O)(=O)N2C[C@H](O)COC[C@H]3O[C@H](CC(=O)NCc4ccncn4)CC[C@@H]32)c1`, the cytotoxicity call is “inactive”.
As for `CN1C[C@@H](O)COC[C@H]2O[C@H](CC(=O)N3CCN(c4ccccc4)CC3)CC[C@@H]21`, the cytotoxicity call is “inactive”.
The result for `Cc1ncc([N+](=O)[O-])n1C[C@@H](O)CCl` reads “inactive”.
The result for `C[C@@H](NC(=O)C[C@H]1CC[C@@H](NC(=O)CN2CCOCC2)[C@H](CO)O1)c1ccccc1` reads “inactive”.
For `C[C@H](CO)N1C[C@H](C)[C@@H](CN(C)S(=O)(=O)c2ccc(F)cc2)Oc2ccc(NS(=O)(=O)c3ccc(F)cc3)cc2CC1=O`, the cytotoxicity call is “inactive”.
As to `CCC(C)n1ncn(-c2ccc(N3CCN(c4ccc(OCC5COC(Cn6cncn6)(c6ccc(Cl)cc6Cl)O5)cc4)CC3)cc2)c1=O.Cl.Cl` (stereo not given), the cytotoxicity call is “inactive”.
Take `COc1cccc(-c2cn(CC[C@H]3CC[C@H](NC(=O)CN(C)C)[C@H](CO)O3)nn2)c1`: the cytotoxicity call is “inactive”.
Regarding `C=CC[C@@H](CC(=O)N(CCO)Cc1ccccc1)C(=O)N[C@@H](COC(=O)[C@@H](CC=C)CC(=O)OC(C)(C)C)Cc1c[nH]c2ccccc12`, the cytotoxicity call is “inactive”.
Under `CC(C)NC(=O)Nc1ccc2c(c1)CC(=O)N([C@H](C)CO)C[C@H](C)[C@@H](CN(C)S(=O)(=O)c1ccc(Cl)cc1)O2` stands “inactive”; under `COc1ccc(NC(=O)Nc2ccc3c(c2)C(=O)N([C@@H](C)CO)C[C@H](C)[C@H](CN(C)C(=O)C2CCCCC2)OCCCC[C@H](C)O3)cc1`, “inactive”; under `C[C@H]1CCCCO[C@H](CN(C)C(=O)Nc2ccc(C(F)(F)F)cc2)[C@@H](C)CN([C@@H](C)CO)C(=O)c2cc(NS(C)(=O)=O)ccc2O1`, “inactive”.
`C[C@@H]1CN([C@H](C)CO)C(=O)c2cccc(NC(=O)Nc3ccc(C(F)(F)F)cc3)c2O[C@H]1CN(C)Cc1ccc(Cl)c(Cl)c1`: the cytotoxicity call is “active”.
With `C[C@@H]1CCCCO[C@H](CN(C)C(=O)NC2CCCCC2)[C@@H](C)CN([C@@H](C)CO)C(=O)c2cc(NC(=O)C3CCCCC3)ccc2O1`, the cytotoxicity call is “inactive”.
`C[C@H](CCC(=O)NCCS(=O)(=O)O)[C@H]1CC[C@H]2[C@@H]3[C@H](O)C[C@@H]4C[C@H](O)CC[C@]4(C)[C@H]3C[C@H](O)[C@]12C`: the cytotoxicity call is “inactive”.
`Nc1nc(F)nc2c1ncn2[C@@H]1O[C@H](CO)[C@@H](O)[C@H]1O`: the cytotoxicity call was “active”.
The result for `O=C(NO)c1cccnc1` reads “inactive”; that for `C[C@H]1CCCCO[C@H](CN(C)C(=O)C2CCCCC2)[C@@H](C)CN([C@@H](C)CO)C(=O)c2cc(NS(=O)(=O)c3ccc(Cl)cc3)ccc2O1`, “active”.
The result for `C[C@H](CO)N1C[C@H](C)[C@@H](CN(C)C(=O)Nc2ccccc2)OCCCC[C@H](C)Oc2ccc(NC(=O)Cc3ccccc3)cc2C1=O` reads “inactive”.
Under `O=C(C[C@@H]1CC[C@H]2[C@@H](COC[C@H](O)CN2C(=O)c2ccncc2)O1)NC1CCC1` stands “inactive”; under `O=C(c1cccnc1)N1C[C@H]2[C@@H](c3ccccc31)[C@@H](CO)N2C(=O)CN1CCOCC1`, “inactive”; under `CC(C)NC(=O)Nc1ccc2c(c1)C(=O)N([C@H](C)CO)C[C@@H](C)[C@@H](CN(C)C(=O)NC1CCCCC1)O2`, “inactive”.
On to `c1ccc(C2C3=C(CCCC3)SC3=C2CCCC3)cc1`, for which the cytotoxicity call is “inactive”.
On to `CC(C)NC(=O)N(C)C[C@H]1OCCCC[C@H](C)Oc2ccc(NC(=O)Nc3ccc(C(F)(F)F)cc3)cc2C(=O)N([C@H](C)CO)C[C@@H]1C`, for which the cytotoxicity call was “inactive”.
As to `COc1cccc(C#Cc2ccc3c(c2)O[C@@H](CN(C)C(=O)c2ccccn2)[C@H](C)CN([C@H](C)CO)S3(=O)=O)c1`, the cytotoxicity call is “inactive”.
For the molecule `CC(C)NC(=O)Nc1ccc2c(c1)C(=O)N([C@H](C)CO)C[C@H](C)[C@@H](CN(C)S(C)(=O)=O)OCCCC[C@@H](C)O2`, the cytotoxicity call was “inactive”.
As to `Cc1noc(C)c1NC(=O)N(C)C[C@@H]1Oc2ccc(NC(=O)Nc3ccc(C(F)(F)F)cc3)cc2C(=O)N([C@H](C)CO)C[C@@H]1C`, the cytotoxicity call is “inactive”.
For `C[C@H]1CN([C@@H](C)CO)C(=O)c2cc(NC(=O)Nc3ccc(C(F)(F)F)cc3)ccc2O[C@@H]1CN(C)Cc1ccc(C(F)(F)F)cc1`, the cytotoxicity call was “active”.
As to `COc1cccc(S(=O)(=O)N2C[C@H](O)COC[C@H]3O[C@H](CC(=O)N4CCN(C)CC4)CC[C@@H]32)c1`, the cytotoxicity call is “inactive”.
In the case of `COc1cccc2c1C(=O)c1c(O)c3c(c(O)c1C2=O)C[C@](O)(C(C)=O)C[C@H]3O[C@H]1C[C@@H](N)[C@@H](O)[C@@H](C)O1`, the cytotoxicity call was “active”.
With `CCCCCCCc1c(C)c(O)cc2c1[nH]c1ccccc12`, the cytotoxicity call is “inactive”.
With `CCCC#Cc1ccc2c(c1)O[C@@H](CN(C)Cc1ccc3c(c1)OCO3)[C@H](C)CN([C@H](C)CO)S2(=O)=O`, the cytotoxicity call is “inactive”.
Consider `C[N+](C)(C)CCCCNC(=O)[C@H]1C[C@H]2C(=O)N3CCC[C@H]3C(=O)N2[C@H]1c1cccc(OCCO)c1`, for which the cytotoxicity call was “inactive”.
With `C[C@@H]1CN([C@@H](C)CO)C(=O)Cc2cc(NC(=O)Nc3ccccc3)ccc2O[C@H]1CN(C)Cc1ccc(C(F)(F)F)cc1`, the cytotoxicity call was “active”.
Regarding `Cc1cc(C(C)(C)CC(C)(C)C)ccc1OCCOCC[N+](C)(C)Cc1ccccc1.[Cl-]`, the cytotoxicity call is “active”.
For the molecule `COc1ccc(CN(C)C[C@@H]2OCCCC[C@H](C)Oc3ccc(NC(=O)C4CCCCC4)cc3C(=O)N([C@@H](C)CO)C[C@@H]2C)cc1`, the cytotoxicity call was “inactive”.
With `C[C@@H]1CN([C@@H](C)CO)C(=O)c2cccc(NC(=O)Nc3ccc(C(F)(F)F)cc3)c2O[C@@H]1CN(C)C(=O)Nc1cccc2ccccc12`, the cytotoxicity call is “active”.
The result for `COc1ccc(NC(=O)N(C)C[C@@H]2Oc3ccc(NC(=O)CCCCCC(=O)Nc4ccccc4N)cc3C(=O)N([C@@H](C)CO)C[C@@H]2C)cc1` reads “inactive”; that for `CCCCCCCCCCCCCCCC(=O)OC[C@H](NC(=O)C(Cl)Cl)[C@H](O)c1ccc([N+](=O)[O-])cc1`, “inactive”; that for `C[C@@H]1CCCCO[C@H](CN(C)C(=O)Nc2ccc3c(c2)OCO3)[C@H](C)CN([C@H](C)CO)C(=O)c2cc(NS(=O)(=O)c3cccs3)ccc2O1`, “inactive”.
The result for `COc1cc([C@@H]2c3cc4c(cc3[C@@H](O[C@@H]3O[C@@H]5CO[C@@H](C)O[C@H]5[C@H](O)[C@H]3O)[C@H]3COC(=O)[C@H]23)OCO4)cc(OC)c1O` reads “active”; that for `COc1ccc(CN(C)C[C@@H]2OCCCC[C@H](C)Oc3ccc(NC(=O)CCC(F)(F)F)cc3C(=O)N([C@@H](C)CO)C[C@H]2C)cc1`, “inactive”; that for `C[C@H](CO)N1C[C@H](C)[C@@H](CN(C)Cc2ccccc2)Oc2ccc(NC(=O)Nc3ccc(C(F)(F)F)cc3)cc2CC1=O`, “active”.
